Values joined by “and” are separate entries in the source; they are usually repeats but may differ in a detail not shown here. Equal values may be shown once. Screen size: about 260,000 compounds; about 1,500 (0.58%) were called active. Roughly 5% stayed inconclusive and do not appear here. These entries were drawn from the full list. Potency and affinity values are given separately. Values without a mark were called inactive.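 The calls were made as follows: active = inhibition above a set limit at one or more doses, reproduced on every date tested; inconclusive = results disagree between test dates, or hit never tested in dose response; inactive = the rest.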

As a reminder, the inhibition is the relative decrease from the control value, in per cent.

The assay concerns the target Virion infectivity factor (Human immunodeficiency virus type 1 group M subtype B (isolate BH10)) + Virion infectivity factor (Human immunodeficiency virus type 1 group M subtype B (isolate BRU/LAI)) + Virion infectivity factor (Human immunodeficiency virus type 1 group M subtype B (isolate PCV12)) + Virion infectivity factor (Human immunodeficiency virus type 1 group M subtype B (isolate HXB2)) + DNA dC->dU-editing enzyme APOBEC-3G (Homo sapiens) (UniProt P69720+P69721+P69722+P69723+Q9HC16). In words: HIV-1 Vif–A3G interaction blockers – biochemical, TR-FRET, GST-Vif 1-94, biotin-A3G peptide, dose response retest, primary screen (AID 1117319).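 Also: Vif residues 1-94 fused to GST binding biotinylated APOBEC3G peptide 110-148; 0% = full assay without inhibitor and 100% = GST in place of GST-Vif.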 Conditions: TR-FRET GST-Vif / biotin-A3G peptide binding; hits give high values.
On to `CC1CC(C)CN(CC(C)(C)NS(=O)(=O)c2ccccc2)C1` (stereo not drawn), for which the inhibition was 17.8%.

With `O=C1C2C3C=CC(CC3)C2C(=O)N1c1ccc(Cl)cc1` (stereo not drawn), the inhibition was 1.42%. Under `CCN(CC)C(=O)[C@H]1C[C@H](CC(=O)NC(C)(C)C)C(=O)N2CCc3c([nH]c4cc(CCC(=O)N(C)C)ccc34)[C@]12C` stands -0.23%; under `Cc1c(NS(=O)(=O)c2ccc(Cl)c(C(=O)OC(C)C(=O)NCc3ccco3)c2)c(=O)n(-c2ccccc2)n1C` (stereo not drawn), 5.59%; under `COc1ccccc1OCC(=O)NCc1ccco1`, 8.05%. Take `O=C(COC(=O)Cc1ccc(F)cc1)NCc1ccco1`: the inhibition is -14.6%. Regarding `CC(C)(Oc1ccc(Cl)cc1)C(=O)NCC(c1ccco1)N1CCCCC1` (stereo not drawn), the inhibition was 1.39%. Under `O=C(COC(=O)Cc1ccc(Cl)c(Cl)c1)NCc1ccco1` stands 7.25%; under `COc1cccc(OC)c1C(=O)OCC(=O)NCc1ccco1`, 5.04%. Under `COC(=O)CNC(=O)C(C)(C)Oc1ccc(Cl)cc1` stands -6.52%.

On to `CNC(=S)N1CCN(c2ccc(Cl)c(Cl)c2)CC1`, for which the inhibition was 1.98%.

Take `O=C1CSC(c2ccc(Cl)c(Cl)c2)N1c1nccs1` (stereo not drawn): the inhibition is 2.94%. For the compound `CN(C)C(=O)c1ccc(NC(=O)CSc2nnc(-c3ccc4c(c3)OCO4)o2)cc1`, the inhibition is 1.62%.

Consider `C/C(=N\Nc1ccc(F)cc1)c1ccc(N2CCOCC2)c(F)c1`, for which the inhibition was 6.07%. The value for `CC(=O)c1ccc(NC(=O)c2cnsn2)cc1` was 4.53%; that for `CCN(CC)C(=O)[C@H]1C[C@H](CC(=O)NCCc2ccccn2)C(=O)N2CCc3c([nH]c4cc(CCC(=O)N(C)C)ccc34)[C@]12C` was 17.5%; that for `CCNC(=S)N/N=C/c1c(C)nn(-c2cccc(Cl)c2)c1Cl` was 5.39%. As for `CC(=O)C1=C(C)OC(N)=C(C#N)C1c1cc2cccc(C)c2nc1Cl` (stereo not drawn), the inhibition was -1.1%.

With `CC(=O)C1=C(C)OC(N)=C(C#N)C1c1cc2cc(C)c(C)cc2nc1Cl` (stereo not drawn), the inhibition is 9.71%. Under `COc1ccc2nc(NC(=O)C3CCN(C(=O)c4ccc(F)cc4)CC3)sc2c1` stands -12.6%; under `CCc1oc(C(=O)OC)cc1CSC(=N)N`, -0.44%; under `Cc1cc2ccccn2c1C(=O)c1nc(NCc2ccccc2)ncc1Cl`, -3.29%. Consider `COc1cccc(C(=O)OCC(=O)Nc2ccc3c(c2)OCCO3)c1`, for which the inhibition was -5.71%. With `CSc1ncccc1C(=O)OCC(=O)NC(=O)NCCC(C)C`, the inhibition is -2.12%.

Regarding `O=C(NCC(c1cccs1)N1CCOCC1)c1ccc(Br)o1` (stereo not drawn), the inhibition was 22.6%.

In the case of `CC(=O)Nc1ccc(S(=O)(=O)Nc2nccs2)cc1`, the inhibition was -1.8%. In the case of `COc1ccc(-c2nnc(Nc3ccc(S(=O)(=O)Nc4nccs4)cc3)c3ccccc23)cc1`, the inhibition was 12.6%. The value for `COC(=O)[C@H](C)NC(=O)Nc1ccccc1C(F)(F)F` was 8.61%; that for `CNC(=O)C12CCC(C)(c3nc4cc(C)c(C)cc4nc31)C2(C)C` (stereo not drawn) was 2.01%. On to `CCOC(=O)C1CCN(Cc2cnc(Oc3ccc(C(C)(C)C)cc3)s2)CC1`, for which the inhibition is 28.3%. With `CCOC(=O)C1CCN(Cc2cnc(Oc3ccc(N)cc3)s2)CC1`, the inhibition is 3.48%.

With `Cc1cc(CNC(=O)CCc2nnc(CCCCc3ccccc3)o2)nn1C`, the inhibition was -5.35%.

Turning to `CN(C)c1ccc(C(=O)c2ccc(O)cc2O)cc1`, the inhibition was -0.42%.

In the case of `Cc1ccc(-c2cc(Cc3ccc(N(C)C)cc3)c(=O)[nH]n2)cc1`, the inhibition was -0.03%.

For the compound `O=C(Nc1ccc(Cl)cc1)C(c1ccccc1)N(CCO)CCO` (stereo not drawn), the inhibition was -1.42%. Under `COC(=O)c1ccc(CSc2nnc(-c3ccccc3)n2C)o1` stands 2.37%; under `O=C(O)c1ccc(C(=O)c2cc([N+](=O)[O-])cc([N+](=O)[O-])c2)cc1`, -9.99%; under `O=C(O)c1ccc(S(=O)(=O)c2ccccc2C(=O)O)c([N+](=O)[O-])c1`, -4.06%.

As for `Cc1cc(C(=O)Nc2ccccc2Cc2ccccc2)no1`, the inhibition was -1.05%.

As to `CCOC(=O)c1c(NC(=O)c2cccs2)sc(C)c1CC`, the inhibition is -1.19%. The value for `Cc1sc(NC(=O)c2cccs2)c(C(=O)OC(C)C)c1C` was 2.47%. With `O=C(O)/C(=C/c1ccc(Cl)c([N+](=O)[O-])c1)c1ccc(S(=O)(=O)N2CCCCC2)s1`, the inhibition was 19.6%. As for `COc1c(C)cc(C(=O)C2CCCN(C(=O)c3cc(C)nc(C)n3)C2)cc1C` (stereo not drawn), the inhibition is -12.6%. Regarding `CCc1cccc(NC(=O)CN(C)S(=O)(=O)c2cccc3cccnc23)c1`, the inhibition was 5.83%. `COc1cc(O)c(CCO)c2c1C(=O)C[C@@H](C)O2`: the inhibition is 1.87%. `COc1c(O)cc2c(c1O)C(=O)CC(c1ccccc1)O2` (stereo not drawn): the inhibition was 2.35%. Regarding `O=C(NCc1cccnc1)c1ccc(CS(=O)(=O)Cc2ccc(Cl)cc2)o1`, the inhibition was 21.4%. As to `Cc1noc(C)c1S(=O)(=O)N1CCC(C(=O)NC2CCN(Cc3ccccc3)CC2)CC1`, the inhibition was 28.3%. The value for `CCc1cccc(NC(=O)C2CCN(S(=O)(=O)c3c(C)noc3C)CC2)c1` was -1.11%; that for `CCCCn1c(SCC(=O)c2ccc(OCC)cc2)nc2cc(S(N)(=O)=O)ccc21` was 3.73%; that for `COc1ccc(NC(=O)CCCCCN2C(=O)CCC2=O)cc1Cl` was -2.09%. The value for `CN1CC(=O)N(CC(=O)Nc2ccc(Cl)c(C(F)(F)F)c2)C1=O` was -5.66%; that for `O[C@H]1C[C@H](c2ccccc2)N(CC2CCCCC2)C[C@@H]1n1cc(C2CC2)nn1` was -3.24%; that for `Cc1ccc(C)c(N(C(=O)Cn2nnc3ccccc32)C(C(=O)NCc2ccco2)c2ccncc2)c1` (stereo not drawn) was -2.7%.

As for `Cc1ccccc1N(C(=O)Cn1nnc2ccccc21)C(C(=O)NCc1ccco1)c1ccncc1` (stereo not drawn), the inhibition is -7.73% and -2.99%. For `CC(C)Oc1ccc(N2CC(C(=O)Nc3ccccc3C(=O)NC3CC3)CC2=O)cc1` (stereo not drawn), the inhibition was -13%. The value for `Cc1ccc2[nH]c(=O)c(C3=NN(C(=O)CCC(=O)O)C(c4cccs4)C3)c(-c3ccccc3)c2c1` (stereo not drawn) was 2.41%. For the compound `COC(=O)C(CC(=O)c1ccc(Cl)cc1)c1ccc(C(C)C)cc1` (stereo not drawn), the inhibition was 10.5%. With `O=C(CCCl)N(Cc1nc2ccccc2c(=O)[nH]1)Cc1cccs1`, the inhibition was -7.06%. As to `CC(C)NC(=O)N(Cc1ccccc1)Cc1cccs1`, the inhibition was -1.49%. The value for `CN(CC(=O)Nc1cccc(F)c1)C(=O)c1ccccc1OCCOc1ccccc1` was 2.96%. In the case of `CC(=O)Nc1ccc(NC(=O)c2ccc(-c3ccc([N+](=O)[O-])cc3)o2)cc1`, the inhibition is -7.43%. Consider `O=C(NNC(=O)c1cc2ccccc2o1)c1ccc(F)cc1`, for which the inhibition is -2.65%. With `O=C(NNC(=O)c1ccccc1C(=O)O)c1cc2ccccc2o1`, the inhibition is 19%. Under `C=CCNC(=O)c1ccc(-c2ccc([N+](=O)[O-])cc2)o1` stands 16.1%; under `CC1CCN(c2ccccc2NC(=S)NC(=O)C(C)(C)C)CC1`, -4.59%.

As for `COc1ccc2c(CC(=O)NNC(=O)c3cccs3)coc2c1`, the inhibition is 5.01%.

As for `CCCC(C(=O)NC(C)(C)C)N(Cc1ccccc1)C(=O)c1snc(C(N)=O)c1N` (stereo not drawn), the inhibition is 3.36%.

As to `Cc1nn(Cc2ccc(Cl)cc2Cl)c(C)c1NC(=O)c1nn(C)cc1Cl`, the inhibition was -2.6%. For `O=C(CCc1ccccc1)Nc1ccc(NS(=O)(=O)c2ccccc2)cc1`, the inhibition is 0.68%.

Turning to `Cc1c[n+]([O-])cc(C)c1[N+](=O)[O-]`, the inhibition was -3.91%. Consider `O=C(CCN1CCN(CCO)CC1)Nc1ccc(OCc2ccccc2)cc1`, for which the inhibition is -0.21%. In the case of `c1cc2c(cc1CN1CCOCC1)OCO2`, the inhibition was 11.3%. `CC1(C)CC(=O)C2=C(C1)NCN(Cc1ccccc1)C2`: the inhibition was 0.39%. As for `O=C(OCC(=O)N1CCCC1)c1c2c(nc3ccccc13)CCCCC2`, the inhibition is -4.27%. As for `NNC(=O)C1C(O)CCC2CN3CCc4c([nH]c5ccccc45)C3CC21` (stereo not drawn), the inhibition is -9.7%. As to `C[C@@H]1ON(C)[C@H]2C[C@H]3c4[nH]c5ccccc5c4CCN3C[C@@H]12`, the inhibition is -1.4%. The value for `Cc1ccnc(NS(=O)(=O)c2cc([N+](=O)[O-])ccc2C)c1` was -2.19%; that for `Cc1ccc(C2=N/C(=C\c3ccc(F)cc3)C(=O)N2)cc1` was -3.34%; that for `COc1ccc(/C=C2\N=C(c3ccccc3Cl)NC2=O)cc1` was 3.99%. Take `Brc1cccc(-c2nnco2)c1`: the inhibition is -2.5%. Under `O=c1/c(=C/c2ccco2)sc2n1CN(c1cccc(Br)c1)CN=2` stands 32.9%; under `O=C(CCc1nc2ccccc2c(=O)[nH]1)OCc1ccc(-c2ccccc2)cc1`, -13.5%; under `CCc1ccc2c(c1)C(=O)CCC2`, -0.54%. The value for `O=C(CN1CCCCC1)NCCNC(=O)CN1CCCCC1` was -5.6%. The value for `Cc1ccc2c(c1)c1c3n2CCN(C(=O)CN2CCN(C)CC2)C3CCC1` (stereo not drawn) was -1.2%; that for `Cc1ccc2c(c1)c1c3n2CCN(C(=O)C2CC2)C3CCC1` (stereo not drawn) was 14.1%.

Regarding `COC(=O)c1ccc2c(c1)SC1=C(CCCC1=O)N2`, the inhibition is 20.1%.

In the case of `CNCc1ccccc1OCc1ccc(F)cc1`, the inhibition was -4.9%. Under `CC(C(=O)Nc1ccc2c(c1)OCCO2)N1Cc2ccccc2C1=O` (stereo not drawn) stands 7.84%. The value for `CCC(C)[C@@H](C(=O)Nc1ccc(OC)c(OC)c1)N1Cc2ccccc2C1=O` (stereo partly drawn) was 3.88%; that for `N#CC(C(N)=O)=C1CCC2(CC1)OCCCCO2` was 3.27%. For `N#C/C(C(N)=O)=C1/CCc2ccccc2N1`, the inhibition is -2.65%.
